Among the data in paper PMC7862700, “An all-to-all approach to the identification of sequence-specific readers for epigenetic DNA modifications on cytosine” are binding signal values, retold here.

Common to all, as to assay: DAPPL (digital affinity profiling via proximity ligation, sequencing); 10 mM Tris-HCl pH 7.5, 50 mM NaCl, 1 mM DTT, 4% glycerol, room temperature, 30 min; GST-TFs on glutathione beads, 16-mer random dsDNA library, 0.1% formaldehyde crosslink after washing; high values mean tight binding
In one assay the target is T1, FEV (Homo sapiens, UniProt Q99581 1-238).
T1 sequence: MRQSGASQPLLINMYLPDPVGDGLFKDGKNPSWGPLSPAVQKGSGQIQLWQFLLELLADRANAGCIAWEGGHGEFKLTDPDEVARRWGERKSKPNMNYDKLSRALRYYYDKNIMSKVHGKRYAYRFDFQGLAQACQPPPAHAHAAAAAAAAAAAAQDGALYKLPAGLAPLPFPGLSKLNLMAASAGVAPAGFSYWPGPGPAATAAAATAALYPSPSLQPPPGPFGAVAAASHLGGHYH
To be noted: protein: recombinant; tags: N-terminal GST; dsDNA, one strand shown. The essentials:
(§1)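 Binding signal is each hexamer's read frequency for a factor divided by its frequency in the tag-only sample. The factors were GST-fused human transcription factors from yeast, captured on glutathione beads, DNA-barcoded and pooled with that sample. Pools were incubated with 200 nmole of a random double-stranded 16-mer DNA library in Tris/NaCl/DTT/glycerol buffer at room temperature for 30 min, then washed, crosslinked with 0.1% formaldehyde, proximity-ligated with BsaI/T4 ligase (1 h, 37 °C), PCR-amplified and sequenced on an Illumina NextSeq500.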

A further assay has as its target ETV5 (Homo sapiens, UniProt P41161 1-510). To be noted: protein: recombinant; tags: N-terminal GST; dsDNA, one strand shown. Put shortly: as §1
For the next assay, the target named is HSF1 (Homo sapiens, UniProt Q00613 1-529). The settings on record: protein: recombinant; tags: N-terminal GST; chain copies: 3; dsDNA, one strand shown. Put shortly: as §1
A further assay addresses T2, SPIC (Homo sapiens, UniProt Q8N5J4 1-248).
T2 sequence: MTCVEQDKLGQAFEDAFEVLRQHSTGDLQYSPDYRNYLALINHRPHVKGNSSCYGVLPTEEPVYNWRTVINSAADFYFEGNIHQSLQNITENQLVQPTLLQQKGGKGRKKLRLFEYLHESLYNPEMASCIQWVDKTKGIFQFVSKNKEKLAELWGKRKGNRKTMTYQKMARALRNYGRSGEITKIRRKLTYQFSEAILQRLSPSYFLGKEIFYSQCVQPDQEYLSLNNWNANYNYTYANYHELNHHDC
The settings on record: protein: recombinant; tags: N-terminal GST; dsDNA, one strand shown. The essentials:
as §1

In a further assay the target is ELF4 (Homo sapiens, UniProt Q99607 1-663). To be noted: protein: recombinant; tags: N-terminal GST; dsDNA, one strand shown. Put shortly:
as §1

The target in another assay is T3, ELK4 (Homo sapiens, UniProt P28324-2 1-405).
T3 sequence: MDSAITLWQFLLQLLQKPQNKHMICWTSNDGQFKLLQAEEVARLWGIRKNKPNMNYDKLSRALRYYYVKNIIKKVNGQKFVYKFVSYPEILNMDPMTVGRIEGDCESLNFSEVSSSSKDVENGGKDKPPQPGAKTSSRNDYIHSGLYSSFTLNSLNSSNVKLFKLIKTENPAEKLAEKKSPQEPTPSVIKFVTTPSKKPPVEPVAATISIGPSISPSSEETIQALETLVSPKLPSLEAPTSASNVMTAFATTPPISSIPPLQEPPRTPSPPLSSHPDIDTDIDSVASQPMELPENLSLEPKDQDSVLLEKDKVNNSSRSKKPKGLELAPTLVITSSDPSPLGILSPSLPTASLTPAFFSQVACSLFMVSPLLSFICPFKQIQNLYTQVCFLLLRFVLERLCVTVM
To be noted: protein: recombinant; tags: N-terminal GST; dsDNA, one strand shown. Put shortly:
as §1

A further assay deals with T4, ETV2 (Homo sapiens, UniProt O00321 1-342).
T4 sequence: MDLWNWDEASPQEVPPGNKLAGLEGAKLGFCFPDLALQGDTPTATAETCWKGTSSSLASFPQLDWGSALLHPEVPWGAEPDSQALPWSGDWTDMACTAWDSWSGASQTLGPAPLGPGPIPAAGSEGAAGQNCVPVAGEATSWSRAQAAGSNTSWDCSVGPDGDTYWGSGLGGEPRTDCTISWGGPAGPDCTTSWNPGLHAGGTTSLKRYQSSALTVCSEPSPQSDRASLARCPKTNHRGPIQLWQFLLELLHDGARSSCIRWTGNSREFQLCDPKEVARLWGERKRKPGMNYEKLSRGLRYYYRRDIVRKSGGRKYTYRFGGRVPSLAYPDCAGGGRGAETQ
To be noted: protein: recombinant; tags: N-terminal GST; dsDNA, one strand shown. The essentials: as §1

The next assay deals with T5, ELF3 (Homo sapiens, UniProt P78545 1-371).
T5 sequence: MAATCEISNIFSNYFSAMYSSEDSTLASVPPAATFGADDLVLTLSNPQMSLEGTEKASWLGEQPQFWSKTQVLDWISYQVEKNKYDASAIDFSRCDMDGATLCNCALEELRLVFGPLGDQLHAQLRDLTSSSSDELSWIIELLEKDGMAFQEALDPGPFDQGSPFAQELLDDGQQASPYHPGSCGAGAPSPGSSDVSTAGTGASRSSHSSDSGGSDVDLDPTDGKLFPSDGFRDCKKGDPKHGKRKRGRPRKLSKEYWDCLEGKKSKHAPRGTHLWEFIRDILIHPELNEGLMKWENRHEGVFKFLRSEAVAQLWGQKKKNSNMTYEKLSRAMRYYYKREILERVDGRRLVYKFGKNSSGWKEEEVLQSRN
To be noted: protein: recombinant; tags: N-terminal GST; dsDNA, one strand shown. Put shortly: as §1

A further assay deals with CRX (Homo sapiens, UniProt O43186 1-299). To be noted: protein: recombinant; tags: N-terminal GST; dsDNA, one strand shown. Put shortly:
as §1

The next assay has as its target ETV1 (Homo sapiens, UniProt P50549 1-477). The settings on record: protein: recombinant; tags: N-terminal GST; dsDNA, one strand shown. Put shortly:
as §1

The target in the next assay is T6, ERF (Homo sapiens, UniProt P50548 1-548).
T6 sequence: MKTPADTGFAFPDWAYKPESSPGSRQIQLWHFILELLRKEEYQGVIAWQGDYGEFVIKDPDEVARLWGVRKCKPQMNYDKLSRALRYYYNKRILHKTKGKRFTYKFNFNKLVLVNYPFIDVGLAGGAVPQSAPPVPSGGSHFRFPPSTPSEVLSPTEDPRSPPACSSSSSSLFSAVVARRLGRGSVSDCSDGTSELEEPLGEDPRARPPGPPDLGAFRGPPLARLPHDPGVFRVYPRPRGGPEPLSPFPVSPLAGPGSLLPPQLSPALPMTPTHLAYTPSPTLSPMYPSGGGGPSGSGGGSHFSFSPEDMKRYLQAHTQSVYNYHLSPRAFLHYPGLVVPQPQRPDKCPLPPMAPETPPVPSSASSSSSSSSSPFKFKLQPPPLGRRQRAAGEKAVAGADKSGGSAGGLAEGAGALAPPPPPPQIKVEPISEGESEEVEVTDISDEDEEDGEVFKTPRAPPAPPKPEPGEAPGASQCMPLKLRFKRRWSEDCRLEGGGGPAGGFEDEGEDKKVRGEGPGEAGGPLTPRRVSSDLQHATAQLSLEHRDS
The settings on record: protein: recombinant; tags: N-terminal GST; dsDNA, one strand shown. Put shortly:
as §1

Another assay concerns the target T7, ETV3L (Homo sapiens, UniProt Q6ZN32 1-361).
T7 sequence: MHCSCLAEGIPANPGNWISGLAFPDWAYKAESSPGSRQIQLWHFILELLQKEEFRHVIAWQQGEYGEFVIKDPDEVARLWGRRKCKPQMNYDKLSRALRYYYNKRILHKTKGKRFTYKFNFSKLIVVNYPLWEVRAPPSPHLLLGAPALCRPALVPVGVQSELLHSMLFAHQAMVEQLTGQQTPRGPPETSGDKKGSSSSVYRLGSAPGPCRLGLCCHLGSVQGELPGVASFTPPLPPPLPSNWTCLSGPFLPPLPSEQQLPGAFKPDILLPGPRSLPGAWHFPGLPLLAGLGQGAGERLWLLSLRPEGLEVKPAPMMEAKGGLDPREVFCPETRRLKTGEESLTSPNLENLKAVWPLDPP
The settings on record: protein: recombinant; tags: N-terminal GST; dsDNA, one strand shown. The essentials: as §1

A further assay addresses T8, ETS2 (Homo sapiens, UniProt P15036 1-469).
T8 sequence: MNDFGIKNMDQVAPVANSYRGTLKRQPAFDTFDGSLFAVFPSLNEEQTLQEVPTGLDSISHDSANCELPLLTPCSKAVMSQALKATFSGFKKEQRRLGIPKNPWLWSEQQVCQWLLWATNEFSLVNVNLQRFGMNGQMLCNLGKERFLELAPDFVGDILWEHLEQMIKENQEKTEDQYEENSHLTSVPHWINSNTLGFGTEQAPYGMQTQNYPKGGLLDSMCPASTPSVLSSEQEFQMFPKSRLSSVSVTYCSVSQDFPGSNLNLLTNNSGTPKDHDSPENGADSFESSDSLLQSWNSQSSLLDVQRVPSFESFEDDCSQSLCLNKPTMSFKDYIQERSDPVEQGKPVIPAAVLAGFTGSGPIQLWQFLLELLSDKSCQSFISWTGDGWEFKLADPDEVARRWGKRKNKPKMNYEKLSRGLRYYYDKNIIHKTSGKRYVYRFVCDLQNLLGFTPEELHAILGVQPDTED
To be noted: protein: recombinant; tags: N-terminal GST; dsDNA, one strand shown. Put shortly: as §1

A further assay has as its target T9, SPDEF (Homo sapiens, UniProt O95238 1-335).
T9 sequence: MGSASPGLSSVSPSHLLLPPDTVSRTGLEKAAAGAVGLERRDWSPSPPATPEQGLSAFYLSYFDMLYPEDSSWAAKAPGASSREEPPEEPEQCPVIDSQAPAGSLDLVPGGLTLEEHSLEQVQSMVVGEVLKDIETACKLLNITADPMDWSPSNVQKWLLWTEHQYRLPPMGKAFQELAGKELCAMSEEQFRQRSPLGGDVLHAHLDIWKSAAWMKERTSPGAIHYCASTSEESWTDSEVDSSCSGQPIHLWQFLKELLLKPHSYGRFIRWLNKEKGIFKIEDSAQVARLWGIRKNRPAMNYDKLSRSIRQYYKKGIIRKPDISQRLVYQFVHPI
The settings on record: protein: recombinant; tags: N-terminal GST; dsDNA, one strand shown. Put shortly: as §1

In another assay the target is T10, ETV7 (Homo sapiens, UniProt Q9Y603 1-341).
T10 sequence: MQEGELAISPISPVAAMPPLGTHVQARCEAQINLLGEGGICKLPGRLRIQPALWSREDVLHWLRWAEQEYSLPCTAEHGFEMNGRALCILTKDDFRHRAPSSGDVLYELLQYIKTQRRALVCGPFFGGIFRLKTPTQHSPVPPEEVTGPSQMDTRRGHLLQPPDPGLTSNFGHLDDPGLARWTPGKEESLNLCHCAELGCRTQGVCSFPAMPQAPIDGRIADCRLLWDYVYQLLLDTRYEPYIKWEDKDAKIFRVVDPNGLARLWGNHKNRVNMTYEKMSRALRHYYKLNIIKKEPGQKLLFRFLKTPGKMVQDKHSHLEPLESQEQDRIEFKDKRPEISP
The settings on record: protein: recombinant; tags: N-terminal GST; dsDNA, one strand shown. Put shortly: as §1

In the next assay the target is T11, ELF5 (Homo sapiens, UniProt Q9UKW6-2 1-255).
T11 sequence: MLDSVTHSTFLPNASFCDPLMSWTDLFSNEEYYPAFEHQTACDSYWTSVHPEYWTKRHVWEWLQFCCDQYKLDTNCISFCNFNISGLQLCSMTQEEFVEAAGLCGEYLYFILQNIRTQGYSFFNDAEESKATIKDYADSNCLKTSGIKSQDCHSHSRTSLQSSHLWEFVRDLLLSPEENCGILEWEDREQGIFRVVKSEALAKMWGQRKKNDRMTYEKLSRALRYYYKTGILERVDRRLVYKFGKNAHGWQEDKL
The settings on record: protein: recombinant; tags: N-terminal GST; dsDNA, one strand shown. Put shortly:
as §1

The target in a further assay is T12, ETV3 (Homo sapiens, UniProt P41162-2 1-143).
T12 sequence: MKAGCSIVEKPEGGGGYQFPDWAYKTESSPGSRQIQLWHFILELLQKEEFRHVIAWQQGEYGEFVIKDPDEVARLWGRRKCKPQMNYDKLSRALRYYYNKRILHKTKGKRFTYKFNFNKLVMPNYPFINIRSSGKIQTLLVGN
The settings on record: protein: recombinant; tags: N-terminal GST; dsDNA, one strand shown. The essentials:
as §1

A further assay has as its target ETV6 (Homo sapiens, UniProt P41212 1-452). The settings on record: protein: recombinant; tags: N-terminal GST; dsDNA, one strand shown. Put shortly: as §1

Chain of ETV6 (P41212 whole entry): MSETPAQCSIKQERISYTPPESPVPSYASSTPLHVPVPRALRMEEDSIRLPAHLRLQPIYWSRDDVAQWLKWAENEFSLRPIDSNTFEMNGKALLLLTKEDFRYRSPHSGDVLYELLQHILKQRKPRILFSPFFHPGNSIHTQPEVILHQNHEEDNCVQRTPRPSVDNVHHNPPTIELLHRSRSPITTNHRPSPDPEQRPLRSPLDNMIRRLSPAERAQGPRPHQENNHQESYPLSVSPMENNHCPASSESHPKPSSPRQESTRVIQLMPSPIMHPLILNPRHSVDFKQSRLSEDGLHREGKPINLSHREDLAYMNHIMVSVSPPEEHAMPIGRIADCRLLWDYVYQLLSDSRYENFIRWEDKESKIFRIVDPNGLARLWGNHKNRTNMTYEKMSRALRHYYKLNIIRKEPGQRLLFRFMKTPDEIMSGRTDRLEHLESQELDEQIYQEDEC
Chain of HSF1 (Q00613 whole entry): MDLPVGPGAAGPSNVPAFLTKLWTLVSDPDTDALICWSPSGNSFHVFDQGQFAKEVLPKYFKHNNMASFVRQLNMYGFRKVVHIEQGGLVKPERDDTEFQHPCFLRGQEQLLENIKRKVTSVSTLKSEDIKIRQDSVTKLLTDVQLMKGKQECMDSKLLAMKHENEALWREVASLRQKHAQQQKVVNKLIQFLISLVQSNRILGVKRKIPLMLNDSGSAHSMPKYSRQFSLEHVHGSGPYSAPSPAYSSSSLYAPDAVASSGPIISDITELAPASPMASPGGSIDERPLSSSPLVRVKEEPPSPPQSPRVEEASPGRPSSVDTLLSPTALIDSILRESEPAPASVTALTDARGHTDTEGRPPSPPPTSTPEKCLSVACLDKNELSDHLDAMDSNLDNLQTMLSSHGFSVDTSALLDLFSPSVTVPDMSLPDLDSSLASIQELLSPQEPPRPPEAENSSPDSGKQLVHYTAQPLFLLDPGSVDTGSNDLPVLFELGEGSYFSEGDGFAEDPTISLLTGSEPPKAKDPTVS
Chain of CRX (O43186 whole entry): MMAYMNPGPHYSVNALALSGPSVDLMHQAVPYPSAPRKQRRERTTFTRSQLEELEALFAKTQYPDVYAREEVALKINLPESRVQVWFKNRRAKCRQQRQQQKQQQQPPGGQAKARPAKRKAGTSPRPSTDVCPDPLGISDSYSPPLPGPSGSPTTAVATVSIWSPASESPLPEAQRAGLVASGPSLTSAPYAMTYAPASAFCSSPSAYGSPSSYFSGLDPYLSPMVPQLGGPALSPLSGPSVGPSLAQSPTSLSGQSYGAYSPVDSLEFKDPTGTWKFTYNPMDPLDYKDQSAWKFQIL
Chain of ETV5 (P41161 whole entry): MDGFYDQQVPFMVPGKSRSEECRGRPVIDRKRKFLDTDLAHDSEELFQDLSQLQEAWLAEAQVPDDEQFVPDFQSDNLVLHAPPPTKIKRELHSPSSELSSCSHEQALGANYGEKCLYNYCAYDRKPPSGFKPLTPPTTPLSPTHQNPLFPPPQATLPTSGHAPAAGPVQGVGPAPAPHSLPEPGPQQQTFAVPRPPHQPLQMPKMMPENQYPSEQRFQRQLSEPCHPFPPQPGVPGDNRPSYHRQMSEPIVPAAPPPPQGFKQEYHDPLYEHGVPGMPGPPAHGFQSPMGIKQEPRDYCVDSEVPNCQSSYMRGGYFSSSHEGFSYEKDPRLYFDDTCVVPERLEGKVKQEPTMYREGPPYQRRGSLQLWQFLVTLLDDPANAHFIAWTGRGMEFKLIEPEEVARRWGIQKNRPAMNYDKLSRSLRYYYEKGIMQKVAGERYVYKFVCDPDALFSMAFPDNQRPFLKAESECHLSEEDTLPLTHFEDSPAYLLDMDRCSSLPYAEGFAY
Chain of ETV1 (P50549 whole entry): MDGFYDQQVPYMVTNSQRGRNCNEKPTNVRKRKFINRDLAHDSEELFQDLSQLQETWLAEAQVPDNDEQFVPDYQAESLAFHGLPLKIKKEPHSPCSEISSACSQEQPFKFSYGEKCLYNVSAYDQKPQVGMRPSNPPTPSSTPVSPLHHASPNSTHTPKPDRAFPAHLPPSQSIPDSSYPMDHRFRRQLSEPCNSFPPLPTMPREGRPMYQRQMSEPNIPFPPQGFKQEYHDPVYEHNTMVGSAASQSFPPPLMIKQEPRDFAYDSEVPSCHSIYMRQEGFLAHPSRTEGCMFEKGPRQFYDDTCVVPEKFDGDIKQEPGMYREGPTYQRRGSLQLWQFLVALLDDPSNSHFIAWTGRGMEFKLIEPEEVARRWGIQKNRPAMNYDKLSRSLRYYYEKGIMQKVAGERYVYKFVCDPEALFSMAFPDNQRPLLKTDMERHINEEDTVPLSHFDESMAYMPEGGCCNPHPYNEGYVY
Chain of ELF4 (Q99607 whole entry): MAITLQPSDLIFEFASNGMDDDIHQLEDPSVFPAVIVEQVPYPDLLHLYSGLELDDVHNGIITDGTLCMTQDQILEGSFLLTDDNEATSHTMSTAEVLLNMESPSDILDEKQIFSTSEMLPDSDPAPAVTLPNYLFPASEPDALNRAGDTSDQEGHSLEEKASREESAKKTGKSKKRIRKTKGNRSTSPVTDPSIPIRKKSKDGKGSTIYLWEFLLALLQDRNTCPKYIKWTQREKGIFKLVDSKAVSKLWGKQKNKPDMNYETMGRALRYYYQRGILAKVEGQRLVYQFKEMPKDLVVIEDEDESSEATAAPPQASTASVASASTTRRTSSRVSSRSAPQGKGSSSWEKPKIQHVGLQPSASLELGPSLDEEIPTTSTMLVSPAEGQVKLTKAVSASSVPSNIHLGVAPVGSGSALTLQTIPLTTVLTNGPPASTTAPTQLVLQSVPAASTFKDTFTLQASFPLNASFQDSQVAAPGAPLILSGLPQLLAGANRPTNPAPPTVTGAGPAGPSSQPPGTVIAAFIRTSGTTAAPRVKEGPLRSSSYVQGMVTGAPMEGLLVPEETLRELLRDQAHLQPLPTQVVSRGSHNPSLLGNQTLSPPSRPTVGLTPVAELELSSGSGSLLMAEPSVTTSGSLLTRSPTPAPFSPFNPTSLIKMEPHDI

As to TTAAAA, the binding signal is 1.16 fold enrichment (6-mer frequency, TF over GST control) with FEV; 1.14 fold enrichment (6-mer frequency, TF over GST control) in the assay with ETV5; 1.87 fold enrichment (6-mer frequency, TF over GST control) with HSF1; 1.28 fold enrichment (6-mer frequency, TF over GST control) with SPIC; 1.19 fold enrichment (6-mer frequency, TF over GST control) with ELF4; 1.27 fold enrichment (6-mer frequency, TF over GST control) with ELK4. For the same sequence, the binding signal with ETV2 is 1.25 fold enrichment (6-mer frequency, TF over GST control); with ELF3, 1.24 fold enrichment (6-mer frequency, TF over GST control); with CRX, 2.69 fold enrichment (6-mer frequency, TF over GST control); in the assay with ETV1 it was 1.22 fold enrichment (6-mer frequency, TF over GST control); with ERF it was 1.3 fold enrichment (6-mer frequency, TF over GST control); with ETV3L it was 1.27 fold enrichment (6-mer frequency, TF over GST control). In addition, the binding signal with ETS2 was 1.17 fold enrichment (6-mer frequency, TF over GST control); with SPDEF, 1.15 fold enrichment (6-mer frequency, TF over GST control); in the assay with ETV7, 1.26 fold enrichment (6-mer frequency, TF over GST control); with ELF5 it was 1.11 fold enrichment (6-mer frequency, TF over GST control); in the assay with ETV3, 1.17 fold enrichment (6-mer frequency, TF over GST control); with ETV6 it was 1.19 fold enrichment (6-mer frequency, TF over GST control).
